PubChem BioAssay (EPA / NIEHS)
Activity calls are given as the source filed them. Rule for the calls: active = hit-call score of the fitted dose curve at least 0.9, where 1 is the maximum; inactive = score below 0.9.

Legend:
[1] = BSK_BE3C_SRB: Viability Assessment in the BioMAP Diversity Plus: BE3C Assay (AID 2283028); details: primary human bronchial epithelial cells;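 for AC50: fitted both ways so AC50 may mark signal gain or loss versus DMSO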
Summary of the method: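 Overt cytotoxicity was assessed as total protein in confluent human primary bronchial epithelial cultures 24 h after chemical addition, using 0.1% sulforhodamine B staining read at 560 nm.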

[2] = read-out: Thrombomodulin, THBD (gene 7056); assay: BSK_3C_Thrombomodulin: BioMAP Diversity Plus: 3C Assay for Thrombomodulin Biomarker Activity (AID 2283029); details: primary human endothelial cells (HUVEC); actives raise or lower the signal
Summary of the method: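 Endothelial cells from umbilical vein are dosed with test chemical and incubated 24 h. Thrombomodulin is then quantified by ELISA, with DMSO serving as negative control and activity baseline.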

[3] = read-out: Vascular endothelial growth factor receptor 2 (Homo sapiens) (UniProt P35968); assay: BSK_4H_VEGFRII: BioMAP Diversity Plus: 4H Assay for Vascular endothelial growth factor receptor 2 (VEGFR2) Biomarker Activity (AID 2283031); details: primary human endothelial cells (HUVEC); actives raise or lower the signal;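 for AC50: cell-surface VEGFR2 protein level quantified by ELISA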
Summary of the method: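 VEGFRII levels on human vascular endothelial primary cells were determined by ELISA at 24 hours post-dosing, with gain- or loss-of-signal fitted against DMSO controls.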

[4] = read-out: Vascular cell adhesion molecule 1 (VCAM1), VCAM1 (gene 7412); assay: BSK_4H_VCAM1: BioMAP Diversity Plus: 4H Assay for Vascular cell adhesion molecule 1 (VCAM1) Biomarker Activity (AID 2283033); details: primary human endothelial cells (HUVEC); actives raise or lower the signal;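 for outcome: cell-surface VCAM-1 protein measured by ELISA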
Summary of the method: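 Chemicals are added to primary human umbilical vein endothelial cells. After 24 h, VCAM-1 levels are measured by ELISA. Values come from bidirectional fitting referenced to DMSO.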

[5] = read-out: Interferon-gamma inducible Protein 10 (IP10), CXCL10 (gene 3627); assay: BSK_BE3C_IP10: BioMAP Diversity Plus: BE3C Assay for Interferon-gamma inducible Protein 10 (IP10) Biomarker Activity (AID 2283034); details: primary human bronchial epithelial cells; actives raise or lower the signal
Summary of the method: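 IP-10 quantified by ELISA serves as the endpoint. Cells: primary human bronchial epithelium, read 24 h after compound addition. Activity is derived by bidirectional fitting with DMSO as negative control.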

[6] = read-out: Monokine induced gamma interferon (MIG), CXCL9 (gene 4283); assay: BSK_BE3C_MIG: BioMAP Diversity Plus: BE3C Assay for Monokine induced gamma interferon (MIG) Biomarker Activity (AID 2283035); details: primary human bronchial epithelial cells; actives raise or lower the signal;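 for outcome: MIG protein measured by ELISA in BE3C cultures after 24 h of dosing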
Summary of the method: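 ELISA quantified MIG after 24 h exposure of primary bronchial epithelial cultures, analysed in both directions relative to DMSO. Cytotoxicity tracked in parallel cultures by sulforhodamine B staining.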

[7] = read-out: Transforming growth factor beta 1 (TGFb1), TGFB1 (gene 7040); assay: BSK_BE3C_TGFb1: BioMAP Diversity Plus: BE3C Assay for Transforming growth factor beta 1 (TGFb1) Biomarker Activity (AID 2283036;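 for outcome: TGF-b1 protein level measured by ELISA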); details: primary human bronchial epithelial cells; actives raise or lower the signal
Summary of the method: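 Bronchial epithelial primary cells are treated with test chemical, then TGF-b1 is quantified by ELISA after 24 hours. Values derive from bidirectional fitting against DMSO, with cytotoxicity checked by SRB staining in parallel cultures.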

[8] = read-out: Plasminogen activator inhibitor-1 (PAI1), SERPINE1 (gene 5054); assay: BSK_BE3C_PAI1: BioMAP Diversity Plus: BE3C Assay for Plasminogen activator inhibitor-1 (PAI1) Biomarker Activity (AID 2283037); details: primary human bronchial epithelial cells; actives raise or lower the signal
Summary of the method: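 Values derive from bidirectional fitting against DMSO baseline of PAI-1 levels, measured by ELISA in human bronchial epithelial cells 24 h after compound addition.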

[9] = read-out: urokinase plasminogen activator (uPA), PLAU (gene 5328); assay: BSK_BE3C_uPA: BioMAP Diversity Plus: BE3C Assay for urokinase plasminogen activator (uPA) Biomarker Activity (AID 2283038); details: primary human bronchial epithelial cells; actives raise or lower the signal;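 for outcome: uPA protein level quantified by ELISA in cell cultures; uPA read one day after compound addition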
Summary of the method: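 Measured by ELISA: uPA from human primary bronchial epithelial cells 24 h after chemical treatment. Values derive from bidirectional curve fitting with DMSO serving as negative control. Total protein by SRB staining in parallel wells flagged overt cytotoxicity.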

[10] = read-out: Urokinase-type plasminogen activator receptor (uPAR), PLAUR (gene 5329); assay: BSK_BE3C_uPAR: BioMAP Diversity Plus: BE3C Assay for Urokinase-type plasminogen activator receptor (uPAR) Biomarker Activity (AID 2283039); details: primary human bronchial epithelial cells; actives raise or lower the signal;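 for outcome: uPAR protein level measured by ELISA on the cells; cells exposed to compound for one day before measurement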
Summary of the method: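 Steps: dose human primary bronchial epithelial cells, incubate 24 h, measure uPAR by ELISA, then fit gain- or loss-of-signal response bidirectionally relative to DMSO.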

[11] = read-out: Interleukin-6 (IL6), IL6 (gene 3569); assay: BSK_CASM3C_IL6: BioMAP Diversity Plus: CASM3C Assay for Interleukin-6 (IL6) Biomarker Activity for (AID 2283040); details: primary human coronary artery smooth muscle cells; actives raise or lower the signal
[12] = read-out: Interleukin-8 (IL8), CXCL8 (gene 3576); assay: BSK_CASM3C_IL8: BioMAP Diversity Plus: CASM3C Assay for Interleukin-8 (IL8) Biomarker Activity (AID 2283042); details: primary human coronary artery smooth muscle cells; actives raise or lower the signal;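 note: IL-8 protein level quantified by ELISA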
[13] = read-out: Human Leukocyte Antigen - DR isotype (HLADR), HLA-DRA (gene 3122); assay: BSK_CASM3C_HLADR: BioMAP Diversity Plus: CASM3C Assay for Human Leukocyte Antigen - DR isotype (HLADR) Biomarker Activity (AID 2283043); details: primary human coronary artery smooth muscle cells; actives raise or lower the signal;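 note: cell-surface HLA-DR protein level quantified by ELISA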
[14] = read-out: Macrophage colony-stimulating factor (MCSF), CSF1 (gene 1435); assay: BSK_CASM3C_MCSF: BioMAP Diversity Plus: CASM3C Assay for Macrophage colony-stimulating factor (MCSF) Biomarker Activity (AID 2283044); details: primary human coronary artery smooth muscle cells; actives raise or lower the signal;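 note: M-CSF protein amount quantified by ELISA after 24 h exposure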
[15] = read-out: Low-density lipoprotein receptor (LDLR), LDLR (gene 3949); assay: BSK_CASM3C_LDLR: BioMAP Diversity Plus: CASM3C Assay for Low-density lipoprotein receptor (LDLR) Biomarker Activity (AID 2283045); details: primary human coronary artery smooth muscle cells; actives raise or lower the signal;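 note: LDLR protein level on the cell surface quantified by ELISA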
[16] = read-out: Monocyte Chemoattractant Protein-1 (MCP1), CCL2 (gene 6347); assay: BSK_CASM3C_MCP1: BioMAP Diversity Plus: CASM3C Assay for Monocyte Chemoattractant Protein-1 (MCP1) Biomarker Activity (AID 2283046); details: primary human coronary artery smooth muscle cells; actives raise or lower the signal;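 note: MCP-1 level quantified by ELISA 24 h after dosing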
[17] = BSK_CASM3C_Proliferation: Cell Proliferation Assessment in the BioMAP Diversity Plus: CASM3C Assay (AID 2283047); details: primary human coronary artery smooth muscle cells;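 note: sulforhodamine B total protein stain as relative cell number at 560 nm; sub-confluent cells exposed 48 h before staining; fitted both ways against DMSO so gain or loss of cell number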
[18] = read-out: Tissue plasminogen activator (tPA), PLAT (gene 5327); assay: BSK_BE3C_tPA: BioMAP Diversity Plus: BE3C Assay for Tissue plasminogen activator (tPA) Biomarker Activity (AID 2283041); details: primary human bronchial epithelial cells; actives raise or lower the signal;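 note: tPA level quantified by ELISA one day after compound addition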
Summary of the method: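 Gain- or loss-of-signal in tPA, measured by ELISA, derived by bidirectional fitting against DMSO. Cells: human primary bronchial epithelial; read at 24 h after chemical dosing.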

[19] = read-out: Human Leukocyte Antigen - DR isotype (HLADR), HLA-DRA (gene 3122); assay: BSK_BE3C_HLADR: BioMAP Diversity Plus: BE3C Assay for Human Leukocyte Antigen - DR isotype (HLADR) Biomarker Activity (AID 2283032); details: primary human bronchial epithelial cells; actives raise or lower the signal
Summary of the method: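 Chemicals are dosed onto BE3C bronchial epithelial cultures of human origin and left 24 h. HLA-DR is then measured by ELISA, and the endpoint is fitted in both directions using DMSO as the activity baseline.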

CCOP(=O)(OCC)Oc1nc(Cl)c(Cl)cc1Cl
AC50 [1]: 4.23 µM (active)
outcome [2]: inactive
outcome [3]: inactive
AC50 [4]: 26.7 µM (active)
AC50 [5]: 23.9 µM (active)
outcome [6]: inactive
outcome [7]: inactive
outcome [8]: inactive
outcome [9]: inactive
AC50 [10]: 9.84 µM (active)
outcome [11]: inactive
outcome [12]: inactive
outcome [13]: inactive
outcome [14]: inactive
outcome [15]: inactive
outcome [16]: inactive
outcome [17]: inactive

CC1(C)CCC(=Cc2ccc(Cl)cc2)C1(O)Cn1cncn1 (configuration not stated)
outcome [1]: inactive
outcome [2]: inactive
outcome [3]: inactive
outcome [4]: inactive
outcome [5]: inactive
outcome [6]: inactive
outcome [7]: inactive
outcome [8]: inactive
outcome [9]: inactive
outcome [10]: inactive
outcome [11]: inactive
outcome [18]: inactive
outcome [12]: inactive
outcome [13]: inactive
outcome [14]: inactive
outcome [15]: inactive
outcome [16]: inactive
outcome [17]: inactive

CCNP(=S)(OC)O/C(C)=C/C(=O)OC(C)C (configuration not stated)
outcome [1]: inactive
outcome [2]: inactive
outcome [3]: inactive
outcome [4]: inactive
outcome [5]: inactive
outcome [6]: inactive
outcome [7]: inactive
outcome [8]: inactive
outcome [9]: inactive
outcome [10]: inactive
outcome [11]: inactive
outcome [12]: inactive
outcome [13]: inactive
outcome [14]: inactive
outcome [15]: inactive
outcome [16]: inactive
outcome [17]: inactive

C=CCOC(=O)C(C)(C)OC(=O)c1cc(-n2c(=O)cc(C(F)(F)F)n(C)c2=O)ccc1Cl
outcome [1]: inactive
outcome [2]: inactive
outcome [3]: inactive
outcome [4]: inactive
outcome [5]: inactive
outcome [6]: inactive
outcome [7]: inactive
outcome [8]: inactive
outcome [9]: inactive
outcome [10]: inactive
outcome [11]: inactive
outcome [12]: inactive
outcome [13]: inactive
outcome [14]: inactive
outcome [15]: inactive
AC50 [16]: 12.9 µM (active)
outcome [17]: inactive

COP(=O)(OC)O/C(C)=C/C(=O)N(C)C
outcome [1]: inactive
outcome [2]: inactive
outcome [3]: inactive
outcome [19]: inactive
outcome [4]: inactive
outcome [5]: inactive
outcome [6]: inactive
outcome [7]: inactive
outcome [8]: inactive
outcome [9]: inactive
outcome [10]: inactive
outcome [11]: inactive
outcome [12]: inactive
outcome [13]: inactive
outcome [14]: inactive
outcome [15]: inactive
outcome [16]: inactive
outcome [17]: inactive

CCCCOCN(C(=O)CCl)c1c(CC)cccc1CC
AC50 [1]: 31.1 µM (active)
AC50 [2]: 8.66 µM (active)
AC50 [3]: 31.1 µM (active)
AC50 [4]: 28.9 µM (active)
AC50 [5]: 35.5 µM (active)
AC50 [6]: 36.5 µM (active)
AC50 [7]: 31.9 µM (active)
AC50 [8]: 30.7 µM (active)
AC50 [9]: 31.4 µM (active)
AC50 [10]: 32.2 µM (active)
AC50 [11]: 4.92 µM (active)
AC50 [12]: 5.08 µM (active)
AC50 [13]: 26.1 µM (active)
AC50 [14]: 28.8 µM (active)
outcome [15]: inactive
AC50 [16]: 33.2 µM (active)
AC50 [17]: 27.4 µM (active)

CC(C)N1C(=O)N(c2ccccc2)CSC1=NC(C)(C)C
AC50 [1]: 27.8 µM (active)
outcome [2]: inactive
outcome [3]: inactive
AC50 [4]: 29.8 µM (active)
AC50 [5]: 30.4 µM (active)
outcome [6]: inactive
outcome [7]: inactive
outcome [8]: inactive
outcome [9]: inactive
AC50 [10]: 33.7 µM (active)
outcome [11]: inactive
outcome [18]: inactive
outcome [12]: inactive
outcome [13]: inactive
outcome [14]: inactive
outcome [15]: inactive
outcome [16]: inactive
AC50 [17]: 30 µM (active)
